What was measured:
Type in all cases: functional
[1] = biological target: Solute carrier family 2, facilitated glucose transporter member 1 (Homo sapiens) (UniProt P11166); assay: ST_JUDE_LEISH: Cytotoxicity at 2uM final concentration against transgenic Leishmania Mexicana promastigotes LmGLUT1 that are glucose transport deficient and complemented with the human glucose transporter GLUT1. Activity is measured by DNA content using SYBR green in vitro
[2] = biological target: Hexose transporter 1 (Plasmodium falciparum) (UniProt O97467); assay: ST_JUDE_LEISH: Cytotoxicity at 2uM final concentration against transgenic Leishmania Mexicana promastigotes LmPfHT that are glucose transport deficient and complemented with the Plasmodium falciparum hexose transporter. Activity is measured by DNA content using SYBR green in vitro
[3] = biological target: Glucose transporter (Leishmania mexicana) (UniProt O61059); assay: ST_JUDE_LEISH: Cytotoxicity at 2uM final concentration against transgenic Leishmania Mexicana promastigotes LmGT2 that are glucose transport deficient and complemented with the L. Mexicana glucose transporter 2. Activity is measured by DNA content using SYBR green in vitro

Solute carrier family 2, facilitated glucose transporter member 1 (Homo sapiens), sequence (P11166 whole entry): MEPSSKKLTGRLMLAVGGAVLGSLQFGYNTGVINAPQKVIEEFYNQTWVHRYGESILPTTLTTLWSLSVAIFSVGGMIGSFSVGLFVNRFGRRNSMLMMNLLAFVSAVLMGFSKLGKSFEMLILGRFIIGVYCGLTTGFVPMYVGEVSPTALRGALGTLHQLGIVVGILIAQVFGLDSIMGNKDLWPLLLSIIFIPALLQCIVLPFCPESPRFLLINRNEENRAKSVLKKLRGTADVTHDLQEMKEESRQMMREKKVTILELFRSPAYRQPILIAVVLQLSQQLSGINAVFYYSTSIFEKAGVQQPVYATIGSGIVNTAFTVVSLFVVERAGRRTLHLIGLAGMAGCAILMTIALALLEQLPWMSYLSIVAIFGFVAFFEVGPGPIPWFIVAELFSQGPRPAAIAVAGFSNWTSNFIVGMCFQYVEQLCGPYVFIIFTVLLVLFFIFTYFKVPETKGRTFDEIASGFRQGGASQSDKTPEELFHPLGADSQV

Row | SMILES | inhibition [1] [%] | inhibition [2] [%] | inhibition [3] [%]
1 | CCN(CC)c1ccc(C=CC(=O)NCCN2CCC(N(C)C3CCCCC3C)CC2)cc1 (stereo not given) | -2.14 | -0.93 | -0.02
2 | Cc1[nH]c2c(NCc3ccc(F)cc3)nccc2c1C | 4.48 | 4.33 | 2.57
3 | c1ccc(-c2ccc(CNCc3ccc(-c4cccc(-c5nc6ccccc6[nH]5)c4)cc3)s2)nc1 | 1.04 | 2.78 | 0.61
4 | CC(Cc1ccc(NC(=O)c2ccc(CC(C)NCc3ccc(Cl)cc3)cc2)cc1)NCCc1cccc(Cl)c1 (stereo not given) | 10.3 | 6.78 | 1.33
5 | COc1ccc(CN2CCC(C(=O)Nc3cccc(-c4cccc(Cl)c4)c3)CC2)cc1O | 5.45 | 7.5 | 6.49
6 | CCn1c(-c2nc(-c3ccnc(N4CCN(C)CC4)c3)cnc2N)nc2cc(S(C)(=O)=O)ccc21 | 36.5 | 45.3 | 20.7
7 | CCc1c(C)c(C#N)c2nc3ccccc3n2c1NCc1ccco1 | 4.43 | 4.23 | 2.13
8 | CC(C)NCC(O)COc1ccc(Cc2ccc(OCC(O)CNC(C)C)cc2)cc1 (stereo not given) | -0.23 | 0.19 | -0.55
9 | COc1cc(C)nc2ccc(NC(=O)Nc3cccc4ccccc34)cc12 | 3.38 | 5.33 | 3.45
10 | CC1(C)NC(N)=NC(=N)N1OCCCc1cc(Cl)c(Cl)cc1Cl | 3.14 | 2.31 | 2.77
11 | Cc1ccc(NC(=O)Nc2ccccc2F)cc1-c1ccc(C(=O)Nc2ccncc2)cc1 | 1.42 | 1.06 | 0.59
12 | CC(C)COc1ccc(Cl)cc1Cc1nc(-c2nc3ccc(N4CCN(C)CC4)nc3[nH]2)cs1 | -3.46 | 1.5 | 3.9
13 | COc1ccc2nccc([C@@H](O)CN3CCC(NCc4nc5c(cc4Cl)OCC(=O)N5)C(F)C3)c2c1 (stereo not given in full) | 1.37 | 0.56 | 0.2
14 | CCCCCCN1CCC(NCc2cccc(C(F)(F)F)c2)CC1 | 9.06 | 12.2 | 6.27
15 | Cc1cccc2nc(-c3cccc(-c4ccc(NC(=O)COC(C)C)cc4)c3)[nH]c12 | -3.18 | 0.45 | -2.12
